Several values for one entry are separate records, joined by “and”; a condition that tells them apart may be missing. Equal values may be shown once. Records with an inconclusive call do not appear. Entries that show only a call come without a potency. Some compounds were tested as several samples or in several runs, with calls that do not always agree. Activity calls are given as the source filed them. Unless noted, the call rests on the fitted dose curve; in most records, active means well fitted curve in the direction sought with a large enough effect in the repeat runs; inconclusive means weak or mixed curves; inactive means no such curve, though single readings can be large; an effect the other way counts as inactive or inconclusive.
Tests used:
[1] = qHTS assay to identify small molecule agonists of H2AX - cell viability counter screen (AID 1224847; calls by dose curve; further: top concentration of the series differs between compounds; nearly all actives have a fitted effect of over 30% in size)
Procedure, shortened: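 Wild-type CHO-K1 cells (10% FBS medium) were plated overnight at 37C, exposed to compounds at 15 concentrations for 3 hr at 37C (0.76% DMSO final), and viability was read as CellTiter-Glo luminescence after 30 min at room temperature.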

[2] = qHTS RealTime-Glo MT Cell Viability Assay in HepG2 cells - 24 hour (AID 1224867); further: nearly all actives have a fitted effect of over 50% in size
Procedure, shortened: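 Real-time, nonlytic viability: 600 HepG2 cells/well mixed with NanoLuc enzyme plus prosubstrate; 5 h settle, compound (DMSO) added by pintool; luminescence monitored over 40 h at 37 C.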

[3] = qHTS RealTime-Glo MT Cell Viability Assay in HEK293 cells - 32 hour (AID 1224868); further: nearly all actives have a fitted effect of over 50% in size; further: potency means the concentration at half of the fitted maximal effect
Procedure, shortened: (§1)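 Cells + reagent dispensed (600 cells/well, HEK293) → 5 h at 37 C/5% CO2 → 23 nL compound in DMSO pinned → 40 h at 37 C → luminescence read at 0, 8, 16, 24, 32, 40 h.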

[4] = A CellTox Green Cytotoxicity Assay to monitor cytotoxicity in HEK293 cells - 0 hour (AID 1224869); further: nearly all actives have a fitted effect of over 50% in size; further: potency means the concentration at half of the fitted maximal effect
Procedure, shortened: (§2)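 Seeding of HEK293 cells together with cytotoxicity dye preceded a 5 h incubation at 37 C/5% CO2. Test compounds in DMSO were then added and fluorescence monitored across 40 h.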

[5] = qHTS RealTime-Glo MT Cell Viability Assay in HepG2 cells - 40 hour (AID 1224870); further: nearly all actives have a fitted effect of over 50% in size
Procedure, shortened: (§3)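 Real-time viability: cells seeded at 600 per well together with NanoLuc and cell-permeant prosubstrate, compounds added after 5 h incubation. Luminescence tracked at 0, 8, 16, 24, 32 and 40 h of exposure.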

[6] = A CellTox Green Cytotoxicity Assay to monitor cytotoxicity in HEK293 cells - 40 hour (AID 1224871); further: nearly all actives have a fitted effect of over 45% in size
Procedure, shortened: as §2

[7] = qHTS RealTime-Glo MT Cell Viability Assay in HEK293 cells - 16 hour (AID 1224872)
Procedure, shortened: as §1

[8] = qHTS RealTime-Glo MT Cell Viability Assay in HepG2 cells - 8 hour (AID 1224873); further: nearly all actives have a fitted effect of over 55% in size
Procedure, shortened: as §3

Structure (SMILES)	Potency [1]	outcome [2]	Potency [3]	Potency [4]	outcome [5]	Potency [6]	outcome [7]	outcome [8]
Oc1ccccc1Cl	inactive	inactive	inactive	inactive	inactive	inactive	inactive	inactive
CCCN(CCC)c1c([N+](=O)[O-])cc(C(F)(F)F)cc1[N+](=O)[O-]	inactive	inactive	inactive	1.55 µM (active) and inactive	inactive	inactive	inactive	inactive
Clc1ccccc1Cl	inactive	inactive	inactive	inactive	inactive	inactive	inactive	inactive
c1ccc2c(c1)Oc1ccccc1O2	inactive	inactive	inactive	inactive	inactive	inactive	inactive	inactive
CCCCN(CC)C(=O)SCCC	inactive	inactive	inactive and 19.5 µM (active)	inactive	inactive	inactive	inactive	inactive
C[C@]12CC[C@H]3[C@@H](CC[C@@]45O[C@@H]4C(O)=C(C#N)C[C@]35C)[C@@H]1CC[C@@H]2O	inactive	inactive	inactive	inactive	inactive	inactive	inactive	inactive
O=c1[nH]c2ccccc2c(=O)o1	inactive	inactive	inactive	inactive	inactive	inactive	inactive	inactive

Reference: PubChem BioAssay (Tox21)
